Type in all cases: functional
Assay [1] has as its target Solute carrier family 2, facilitated glucose transporter member 1 (Homo sapiens) (UniProt P11166). In words: ST_JUDE_LEISH: Cytotoxicity at 2uM final concentration against transgenic Leishmania Mexicana promastigotes LmGLUT1 that are glucose transport deficient and complemented with the human glucose transporter GLUT1. Activity is measured by DNA content using SYBR green in vitro.

Assay [2] addresses Hexose transporter 1 (Plasmodium falciparum) (UniProt O97467). In words: ST_JUDE_LEISH: Cytotoxicity at 2uM final concentration against transgenic Leishmania Mexicana promastigotes LmPfHT that are glucose transport deficient and complemented with the Plasmodium falciparum hexose transporter. Activity is measured by DNA content using SYBR green in vitro.
In assay [3] the target is Glucose transporter (Leishmania mexicana) (UniProt O61059). The experiment in a line: ST_JUDE_LEISH: Cytotoxicity at 2uM final concentration against transgenic Leishmania Mexicana promastigotes LmGT2 that are glucose transport deficient and complemented with the L. Mexicana glucose transporter 2. Activity is measured by DNA content using SYBR green in vitro.

Solute carrier family 2, facilitated glucose transporter member 1 (Homo sapiens), sequence (P11166 whole entry): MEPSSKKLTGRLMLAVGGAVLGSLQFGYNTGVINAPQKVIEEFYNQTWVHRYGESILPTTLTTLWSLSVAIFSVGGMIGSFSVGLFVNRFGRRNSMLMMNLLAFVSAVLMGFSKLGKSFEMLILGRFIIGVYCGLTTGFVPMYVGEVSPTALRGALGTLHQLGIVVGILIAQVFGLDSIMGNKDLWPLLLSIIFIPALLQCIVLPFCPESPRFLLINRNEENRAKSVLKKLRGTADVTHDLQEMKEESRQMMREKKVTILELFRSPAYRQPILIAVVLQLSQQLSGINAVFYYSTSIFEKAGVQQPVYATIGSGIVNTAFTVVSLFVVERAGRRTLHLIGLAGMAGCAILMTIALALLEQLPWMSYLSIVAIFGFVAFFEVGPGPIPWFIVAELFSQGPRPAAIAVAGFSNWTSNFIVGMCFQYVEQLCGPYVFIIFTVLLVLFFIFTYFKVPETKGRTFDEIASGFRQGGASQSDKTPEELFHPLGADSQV

In the case of `Nc1nc(N)c2c(ccc3c2ccn3CC2CC2)n1`, the inhibition in assay [1] came to 2.11%; in assay [2], 6.17%; in assay [3], 0.91%.
The corresponding values for `Cc1cccc(Nc2nc(NCCCCN)nc3cc[nH]c(=O)c23)c1` are 6.92%, 6.97% and 4.49%.
The corresponding values for `C#CCNCc1ccc(-c2ccc(-c3nc4cc(C(F)(F)F)ccc4[nH]3)s2)cc1` are 0.44%, -0.12% and -1.09%.
On the same counts, the results for `CC(C)N1CCCN(C(=O)C2CCN(c3ccc(C(=O)N4CCCC4)cn3)CC2)CC1` are 5.32%, 4.11% and 4.51%.

The values are drawn from ChEMBL document CHEMBL3433997, “St. Jude Leishmania screening dataset” (2016).
